Compound activity (PubChem BioAssay)
ELG1 DNA repair = ELG1-dependent DNA repair inhibition. AID 504467. HEK293T ELG1-luciferase reporter, luminescence, 16 h; DNA damage induced by 5-fluorouridine. hit rate 2.3% among 330,000. Potency, µM (doses to about 46.1 µM), for the others: top-dose activity change, negative = inhibition, most hits filed as inhibitors; further: potency means the concentration at half of the fitted maximal effect; nearly all actives have a fitted effect of over 55% in size
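Quantitative HTS, concentration-response format. 2,000 cells/well co-treated with 5-fluorouridine and compound, 16 hr in 5% CO2 at 37 °C; ONE-Glo luminescence read after 30 min.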
HT1080 IDH1KD tx = toxicity to HT-1080 IDH1 knockdown cells (counter line) | HT-1080 IDH1 knockdown viability, ATP luminescence, 48 h | Potency, µM (highest dose often 46.1 µM), inactives show at the top dose activity, negative = toxicity, most hits filed as cytotoxic | hit rate 2% among 360,000;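 further: potency means the concentration at half of the fitted maximal effect; 0% = DMSO wells and -100% = cell-free medium wells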
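Assay cells: HT-1080 with IDH1 knockdown, 750 per well, RPMI/5% FBS. Exposure: 48 h at 37 °C following 2 h pre-incubation. Read: CellTiter-Glo luminescence; fitted concentration-response, curve class assigned.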
HT1080NT lethal = kills 2HG-producing HT-1080-NT fibrosarcoma cells; Potency, µM (series often up to 46.1 µM), without a hit: top-dose activity, negative = less viability, usual class: cytotoxic; hit rate 1.6% among 360,000; AID 686970; HT-1080-NT fibrosarcoma viability, CellTiter-Glo ATP luminescence, 48 h;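 further: NT is the 2HG producing partner of a matched IDH1 knockdown line; potency means the concentration at half of the fitted maximal effect; 0% = DMSO-treated cells and -100% = media-only wells without cells; nearly all actives have a fitted effect of over 55% in size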
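Fibrosarcoma NT cells, 750 per well in 5% FBS RPMI, were exposed to compound for 48 hours. Viability: CellTiter-Glo luminescence.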
TDP1 cell noCPT = qHTS for Inhibitors of human tyrosyl-DNA phosphodiesterase 1 (TDP1): qHTS in cells in absence of CPT | DT40 Tdp1-/- hTDP1 cells, no CPT, ATP luminescence, 48 h | Potency, µM (titrated, usually from 46.2 µM), without a hit: at the top dose activity change, negative = growth inhibition, actives largely listed as inhibitors | hit rate 15% among 420,000 | AID 686978, 2013; further: potency means the concentration at half of the fitted maximal effect; nearly all actives have a fitted effect of over 55% in size
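Camptothecin absent (DMSO only). Human TDP1-complemented DT40 knockout cells, 400 cells/well, 37 °C for minimum 48 hr; ATP measured via CellTiter-Glo, 30 min dark incubation, luminescence.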
IL-1B inflam inh = inhibitors of inflammasome signaling (IL-1 beta secretion); THP-1 LPS/ATP IL-1B secretion, AlphaLISA, 16 h; active compounds read low; activity change, % at 57.5 µM; hit rate 4.7% among 360,000; AID 743279; in the data active means activity change below about -50%; inconclusive means mostly about -30% to -49%
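Secreted IL-1B measured by AlphaLISA bead assay after 16 h compound exposure of THP-1 cells; compounds (final up to 57.5 uM) added 1 h before LPS (250 ng/mL) and ATP (1.25 mM) stimulation; lower signal means less secretion.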
TDP1 cell CPT = growth inhibition of DT40 Tdp1-/-;hTDP1 cells with camptothecin (screen for TDP1 inhibitors). chicken DT40 Tdp1-/-;hTDP1 cells + 20 nM CPT, ATP luminescence, 48 h. Potency, µM (series often up to 46.2 µM), for inactives: at the highest dose activity change, negative = growth inhibition, usual class: inhibitors. hit rate 12% among 420,000; further: potency means the concentration at half of the fitted maximal effect; nearly all actives have a fitted effect of over 55% in size
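Chicken DT40 Tdp1-/- cells complemented with human TDP1, 400 cells/well, exposed to compounds plus 20 nM camptothecin for at least 48 h at 37 C; viability read as ATP content by CellTiter-Glo luminescence.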
The depositor's hits bear a star; ? = inconclusive; . = not tested or not shown; [ ] = another dose, or the depositor's remark. Most compounds without a hit are left out; they make up all but 19% or so of the library. Unless noted, the call rests on the fitted dose curve; in most records, active means well fitted curve in the direction sought with a large enough effect; inconclusive means small, poorly fitted or top-dose-only effect, or another doubt; inactive means no such curve, though single readings can be large; an effect the other way counts as inactive or inconclusive. Unless noted, on the % scale 0 is the no-effect control and ±100 the full control effect.

SMILES	ELG1 DNA repair	HT1080 IDH1KD tx	HT1080NT lethal	TDP1 cell noCPT	IL-1B inflam inh	TDP1 cell CPT
CC(C)(C)c1ccc(CC(=O)N2CCC2(C)C(=O)NS(=O)(=O)c2ccccc2)cc1 (stereo unspecified)	.	5%	4%	5%	-74*	-3%
CC(C)(C)c1ccc(OCCN2CCCC2)cc1	2%	9%	11%	3%	14	-12%
COc1ccc(S(N)(=O)=O)cc1C(=O)NC1CCCc2ccccc21 (stereo unspecified)	2%	5%	17%	-10%	-16	-30%
CCCC(C(=O)N(C)CC(=O)Nc1ccc(N2CCOCC2)cc1)c1ccccc1 (stereo unspecified)	0%	8%	4%	-15%	-6	-11%
CCCCN(C)C(=O)c1[nH]c(C(F)(F)F)nc1-c1ccccc1	.	-1%	1%	?	0	?
O=[N+]([O-])c1ccccc1/C=N/Nc1nc(N2CCCC2)nc(N2CCCC2)n1	-7%	-23%	-21%	?	17	?
CCc1nc2c(OCC(=O)C(C)(C)C)cccn2c1N(C)C(=O)CC(C)C	.	7%	19%	-26%	27	?
COC(=O)c1ccccc1NC(=O)c1cccc(COc2ccccc2Cl)c1	?	?	?	8.2µM*	-7	9.2µM*
CCOC(=O)c1sc(NC(=O)CSc2nnc(Cc3ccccc3)o2)c(C#N)c1C	-5%	-4%[9.24 µM]	8%	16µM*	-19	12µM*
COC(=O)c1ccc(OCC2c3cc(OC)c(OC)cc3CCN2C(=O)c2ccco2)cc1 (stereo unspecified)	?	?	-29%	21µM*	-53*	23µM*
CCCS(=O)(=O)N1CCc2ccc(NC(=O)C3CCCO3)cc2C1 (stereo unspecified)	17%	10%	4%	?	4	?
CSCCOC(=O)C1=C(C)NC(=O)NC1c1ccc2c(c1)OCO2 (stereo unspecified)	-13%	4%	0%	21%	-23	0%
Cc1cc(C)nc(/N=C(\N)Nc2cccc([N+](=O)[O-])c2)n1	?	-2%	4%	?	-97*	?
CC(=O)OC1C=C[C@]2(C)C(CC(OC(C)=O)[C@@]3(C)C4=CC(=O)OC(c5ccoc5)[C@]4(C)CCC23)C1(C)C (stereo partly specified)	.	.	.	21µM*	.	?
CCC(C)Nc1nc(-c2c[nH]c3ccccc23)cs1 (stereo unspecified)	?	?	?	?	-82*	-28%
CS(=O)(=O)N1CCN(c2nnc(-c3ccccc3)c3ccccc23)CC1	-22%	-9%	0%	-23%	-61*	-15%
O=C(NC1CC1)c1ccc(Cn2c(SCc3ccccc3F)nc3cccnc32)cc1	.	.	.	12µM*	.	21µM*
Cc1ccc2[nH]c3c(c2c1)CN(C(=O)CN1CCCc2ccccc21)CC3	0%	23µM*	?	?	-10	23µM*
O=C(CC1Nc2cccc3cccc(c23)NC1=O)Nc1ccccc1 (stereo unspecified)	?	-5%	-5%	26µM*	-63*	?
CCSc1nc2ccccc2c(=O)n1CCc1ccc(OC)c(OC)c1	?	-16%	-5%	12µM*	-6	13µM*
Cn1cccc1C(=O)N1CCC2(CC1)CN(C(c1ccccc1)c1ccccc1)C2	.	.	.	12µM*	.	?
Cn1c(=O)n(C)c2cc(/C=N/NC(=S)NCc3ccccc3)ccc21	27%	-29%	-20%	26µM*	-17	?
CC(C)CCn1c(=O)c(C(=O)N/N=C/c2cccc(F)c2)c(O)c2ccccc21	9%	11%	13%	0.65µM*	22	1.3µM*
Cc1ccc(C(=O)N(C)CC(=O)Nc2ccc(N3CCOCC3)cc2)s1	?	11%	11%	-8%	-7	-16%
CC(C)(C)OC(=O)N1CCC2(CC1)Oc1ccc(Cl)cc1C(=O)C21CC(c2ccc(Cl)cc2)=NO1 (stereo unspecified)	.	4%	16%	?	9	?
SMILES	ELG1 DNA repair	HT1080 IDH1KD tx	HT1080NT lethal	TDP1 cell noCPT	IL-1B inflam inh	TDP1 cell CPT
CCOC(=O)c1cc(C)n(CC2CCC(C(=O)Nc3ccc(OC)c(OC)c3)CC2)c1C (stereo unspecified)	.	.	.	-18%	.	-23%
O=C(O)c1cccnc1SCc1cccc(Br)c1	?	3%	10%	-4%	30	-15%
CC1(C)CC1C(=O)Nc1ccc([N+](=O)[O-])cc1Br (stereo unspecified)	?	1%	12%	?	2	4%
CCOC(=O)N1CCN(Cc2nc3cc([N+](=O)[O-])ccc3n2C(C)C)CC1	.	.	.	?	.	21µM*
O=C(NCc1cccnc1)c1ccc(COc2ccccc2Cl)cc1	?	0%	-14%	13µM*	3	?
CCC(=O)n1nc(-c2ccc(Cl)cc2)nc1N	22%	-5%	-4%	2.6µM*	-14	-11%
CC1=C(C(=O)N2CCOCC2)CC(CC(=O)NCCCCc2ccccc2)C(=O)N1CCC1=CCCCC1 (stereo unspecified)	.	1%	3%	?	2	?
Cc1cc(Nc2ccccc2C(=O)O)n2ncnc2n1	.	14%	1%	-5%	-11	-6%
O=C1NC[C@@H](CCCCN2C[C@H](Cc3ccc(O)cc3)N(Cc3ccccc3)C(=O)C2=O)N(CCC2CCCCC2)C1=O	.	3%	11%	-25%	-2	-7%
CCOc1ccc(N2CC(c3nc4ccccc4n3CCCOc3ccccc3OC)CC2=O)cc1 (stereo unspecified)	.	.	.	8.2µM*	.	?
Cc1ccc(C(=O)Nc2ccccc2C(=O)N2CC3(C)CC2CC(C)(C)C3)cc1 (stereo unspecified)	23µM*	-24%	-13%	?	-30	-47%
O=C(C[n+]1ccccc1)Nc1ccccc1	.	11%	15%	-1%	-26	3%
COC(=O)c1ccc2c(=O)n(C3CCCCC3)c(SCC#N)nc2c1	?	-11%	0%	23µM*	-8	12µM*
CCOc1ccc(-n2ccn3c(CC(C)CC(=O)O)nnc3c2=O)cc1 (stereo unspecified)	.	.	.	8%	.	-1%
Cc1cc(N2CCCCCC2)nc(-c2ccccc2O)n1	-1%	-11%	-5%	?	-8	?
